The results in this text go back to PubChem BioAssay (NCATS).

“And” between values parts separate entries of the source, which are not always exact repeats. Identical values can stand only once. Inconclusive results are not listed. Values without a mark were called inactive. The source made the active and inactive calls. Calls follow the shape of the dose curve; as a rule, active = well fitted curve in the direction sought with a large enough effect; inconclusive = small, poorly fitted or top-dose-only effect, or another doubt; inactive = no such curve, though single readings can be large; an effect the other way counts as inactive or inconclusive. Peptide text beside a SMILES is read from it. * marks the point of attachment. AFC = O=c1cc(C(F)(F)F)c2ccc(N*)cc2o1

Assay [1] has as its target Cellular tumor antigen p53 (Homo sapiens) (UniProt P04637). Description: Primary qHTS for small molecule compounds that upregulate eGFP-tagged delta133p53alpha (in N-terminal) cells. (AID 2060322). Also: nearly all actives have a fitted effect of over 75% in size. Also: potency is read from the fitted curve at half-maximal effect.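 As to activation: series mostly up to about 56 µM; 0% = DMSO vehicle and 100% = reference activator.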 As to conditions: NCI-H358 eGFP-delta133p53alpha fluorescence, 24 h; activation: active compounds read high. In outline: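 NCI-H358 cells pre-induced 24 h with 10 ng/ml doxycycline to express N-terminal eGFP-delta133p53alpha, then dosed 24 h at 37C without doxycycline; fixed, Hoechst-stained, GFP intensity by laser scanning cytometry, normalized to DMSO (0%) and 57.5 uM 5-azacytidine (100%).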

For assay [2], the target named is Aldehyde dehydrogenase, mitochondrial (Homo sapiens) (UniProt P05091). The experiment in a line: qHTS for Inhibitors of the Aldehyde Dehydrogenase Family (ALDH2) Primary screen (AID 2061308). Also: nearly all actives have a fitted effect of over 55% in size. Also: potency is read from the fitted curve at half-maximal effect.
The target of assay [3] is Retinaldehyde dehydrogenase 3 (Homo sapiens) (UniProt P47895). The experiment in a line: qHTS for Inhibitors of the Aldehyde Dehydrogenase Family (ALDH1A3) Validation screen (AID 2061312). Also: nearly all actives have a fitted effect of over 45% in size. Also: potency is read from the fitted curve at half-maximal effect. For orientation: In qHTS, concentration-response curves come from the screen itself.
For assay [4] the target is unchanged. The experiment in a line: qHTS for Inhibitors of the Aldehyde Dehydrogenase Family (ALDH1A3) Primary screen (AID 2061315).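 Also: plate controls were DMSO vehicle for no effect and reference inhibitor for full effect.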
Assay [5] in a line: BET inhibitor-based combinations targeting novel dependencies in MECOM-rearranged (r) AML: HNT-34 cell line (AID 2202234). Also: nearly all actives have a fitted effect of over 35% in size. Also: potency is read from the fitted curve at half-maximal effect. In outline: (§1)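 Seeding density was 500 cells/well, and drug exposure lasted 48 hr under standard culture conditions. Read-out used CellTiter-Glo reagent with a 15 min room-temperature incubation before luminescence measurement; AUC and Z-AUC summarize the normalized responses.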

The nature of assay [6]: BET inhibitor-based combinations targeting novel dependencies in MECOM-rearranged (r) AML: AML-191 cell line (AID 2202236; also: nearly all actives have a fitted effect of over 35% in size; also: potency is read from the fitted curve at half-maximal effect). In outline: (§2)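 Readout: CellTiter-Glo luminescence. Exposure: 48 h, 11 concentrations, 500 cells/well. Metric: AUC and within-line Z-AUC after DMSO/empty-well normalization.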
Assay [7] is described as follows: BET inhibitor-based combinations targeting novel dependencies in MECOM-rearranged (r) AML: AML-194 cell line (AID 2202237; also: nearly all actives have a fitted effect of over 40% in size; also: potency is read from the fitted curve at half-maximal effect). In outline:
as §2

Assay [8] in a line: BET inhibitor-based combinations targeting novel dependencies in MECOM-rearranged (r) AML: OCI-AML3 cell line (AID 2202232). Also: nearly all actives have a fitted effect of over 35% in size. Also: potency is read from the fitted curve at half-maximal effect. As to conditions: Potency: OCI-AML3 viability. In outline:
as §2

A short description of assay [9]: BET inhibitor-based combinations targeting novel dependencies in MECOM-rearranged (r) AML: MV-4-11 cell line (AID 2202233). Also: nearly all actives have a fitted effect of over 45% in size. Also: potency is read from the fitted curve at half-maximal effect. A digest of the protocol:
as §1

Assay [10] in a line: BET inhibitor-based combinations targeting novel dependencies in MECOM-rearranged (r) AML: UCSD-AML1 cell line (AID 2202235). Also: nearly all actives have a fitted effect of over 40% in size. Also: potency is read from the fitted curve at half-maximal effect. A digest of the protocol: as §1
The target of assay [11] is Retinal dehydrogenase 2 (Homo sapiens) (UniProt O94788). Description: qHTS for Inhibitors of the Aldehyde Dehydrogenase Family (ALDH1A2) Confirmation screens (AID 2061314). Also: nearly all actives have a fitted effect of over 65% in size. Also: potency is read from the fitted curve at half-maximal effect.
Assay [12] concerns the target Aldehyde dehydrogenase 1A1 (Homo sapiens) (UniProt P00352). The experiment in a line: qHTS for Inhibitors of the Aldehyde Dehydrogenase Family (ALDH1A1) Confirmatory screens (AID 2061316). Also: nearly all actives have a fitted effect of over 65% in size. Also: potency is read from the fitted curve at half-maximal effect.
Assay [13] can be described thus: BET inhibitor-based combinations targeting novel dependencies in MECOM-rearranged (r) AML: SET-2 cell line (AID 2202231). Also: nearly all actives have a fitted effect of over 35% in size. Also: potency is read from the fitted curve at half-maximal effect.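 As to viability: plate controls were DMSO treated cells for no effect and wells without cells for full effect.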 Conditions: SET-2 AML cells viability, CellTiter-Glo luminescence, 48 h; viability: active compounds read low, concentration not given here. A digest of the protocol:
as §2
For orientation: Cellular ATP, detected with luciferase, serves as a proxy for viable cell number.

Sequence of Cellular tumor antigen p53 (Homo sapiens) (P04637 whole entry, looked up): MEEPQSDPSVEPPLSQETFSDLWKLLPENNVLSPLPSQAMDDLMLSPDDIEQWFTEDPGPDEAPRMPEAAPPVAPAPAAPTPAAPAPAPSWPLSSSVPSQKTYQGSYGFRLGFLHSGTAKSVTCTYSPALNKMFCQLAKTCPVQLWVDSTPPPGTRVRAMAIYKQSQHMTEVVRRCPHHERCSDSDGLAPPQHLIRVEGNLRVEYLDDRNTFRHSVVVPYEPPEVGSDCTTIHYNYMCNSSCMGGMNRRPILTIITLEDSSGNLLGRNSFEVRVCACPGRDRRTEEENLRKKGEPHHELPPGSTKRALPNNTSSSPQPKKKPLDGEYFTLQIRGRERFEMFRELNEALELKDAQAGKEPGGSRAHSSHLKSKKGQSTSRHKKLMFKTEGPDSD

Consider `CCC1=C(C)CN(C(=O)NCCc2ccc(S(=O)(=O)NC(=O)NC3CCC(C)CC3)cc2)C1=O` (stereo unspecified), for which the activation in [1] was -11% and 10.7% and 1.91%. Moreover, the Potency result in assay [2], in [3], in assay [4], in assay [5], in assay [6] and in [7] was “inactive” each time.

As to `O=C(O)C[C@H](O)C[C@H](O)/C=C/c1c(C2CC2)nc2ccccc2c1-c1ccc(F)cc1`, the activation in assay [1] is 15.3%. Also, the Potency result in assay [2], in assay [3] and in assay [4] was “inactive” in each case. Besides, the Potency in [8] was 1050 nM (active); in assay [9], 2090 nM (active); in assay [5], 2950 nM (active); in assay [10], 2630 nM (active); in assay [6] it was 10500 nM (active); in [7], 13200 nM (active).

For `O=C(Nc1cccnc1)N1CCC(Cc2cccc(Oc3ccc(C(F)(F)F)cn3)c2)CC1`, the activation in assay [1] is -5.98% and -11%. For the same compound, the Potency result in [2], in assay [3] and in assay [4] was “inactive” throughout. In addition, the values for the Potency in [9], in [10] and in [6] were 5900 nM (active), 26300 nM (active) and 20900 nM (active), respectively.

Turning to `COC1CC(=O)C23C(=O)NC(CC(C)C)C2C(C)C(C)=CC3/C=C(\C)CCC(O)C1O` (stereo unspecified), the activation in assay [1] is 23.7%. Further, the Potency entry in [2] and in assay [4] was “inactive” in each case.

For `COc1cc(O)cc2c1C(=O)OC(C)CCCCCCC2` (stereo unspecified), the activation in [1] was 1.79%. Besides, the Potency entry in [2], in assay [11] and in assay [4] was “inactive” each time.

In the case of `C=C1C(=O)O[C@@H]2[C@H]1CC(=O)[C@H](C)[C@@](O)(C(=O)/C=C/C)[C@H]2OC(=O)C(C)CC` (stereo partly specified), the Potency in assay [1] is 5.88 µM (active); in assay [11] it was 4400 nM (active). For the same compound, the Potency result in assay [2], in assay [4] and in assay [12] was “inactive” in each case.

What is called viability is a read-out of living cells in per cent, often relative to untreated cells. As to `N#Cc1c(O)c2c(-c3ccc(-c4ccccc4O)cc3)csc2[nH]c1=O`, the activation in assay [1] was 4.35% and -11.5%. In addition, the results for the Potency in assay [2] and in assay [11] were 17800 nM (active) and 12700 nM (active), respectively. Besides, the Potency result in [4], in assay [8], in [9], in assay [5], in assay [10] and in assay [6] was “inactive” each time. Moreover, the Potency entry in assay [7] was “inactive”. The viability in [13] was 120%.

As for `CC1=C(c2ccc(NC(=O)c3c(F)cccc3F)cc2)CN(c2nccs2)CC1`, the activation in assay [1] was 21.7%. Besides, the Potency entry in [2] and in [4] was “inactive” each time.

For the compound `CC(C)CC(=O)OC[C@@]1(O)C[C@@]23CC[C@H]4[C@@](C)(CCC[C@@]4(C)C(=O)O)[C@@H]2CC[C@@H]1C3`, the activation in assay [1] is -13%. Moreover, the Potency result in assay [2] and in assay [4] was “inactive” in each case.

For `COC(=O)[C@H](Cc1cccc(C(=N)N)c1)[C@@H](C)NC(=O)c1ccc(-c2cc[n+]([O-])cc2)cc1`, the activation in assay [1] was 8.93%. Further, the Potency entry in [2] and in assay [4] was “inactive” each time.

For the compound `CN[C@@H](C)C(=O)N[C@H]1CN(C(=O)CC(C)C)CC[C@H]2CC[C@@H](C(=O)NC(c3ccccc3)c3ccccc3)N2C1=O`, the activation in assay [1] is 28.1%. The Potency entry in assay [2], in assay [3], in assay [4] and in assay [7] was “inactive” in each case.

Take `O=C1NC(=Nc2ccccc2F)S/C1=C\c1ccc(C(=O)O)cc1`: the activation in assay [1] was 0.333%. Further, the Potency result in assay [2] and in assay [4] was “inactive” in each case.

With `CC(=O)OC/C=C(\C)C(CC1C(C)=C(OC(C)=O)C(=O)C2C(C)(C)C(O)CCC12C)OC(C)=O` (stereo unspecified), in assay [1], the activation was -2.68%. Further, the Potency entry in [2] and in [4] was “inactive” throughout.

Take `CC1=CC(=O)CC(C)(C)C1/C=C/C(C)OC1OC(COC2OCC(O)C(O)C2O)C(O)C(O)C1O` (stereo unspecified): the activation in assay [1] was 8.93%. For the same compound, the Potency result in assay [2] and in assay [4] was “inactive” in each case.

As to `CC(=O)N[C@@H](CC(C)C)C(=O)N[C@@H](CCC(=O)O)C(=O)N[C@@H](CCC(=O)O)C(=O)N[C@@H](CC(=O)O)C(=O)Nc1ccc2c(C(F)(F)F)cc(=O)oc2c1` (Ac-LEED-{AFC}), the activation in [1] was 2.33%. The Potency entry in assay [2] and in [4] was “inactive” throughout.

For the compound `COc1ccc(C2(CNC(=O)[C@](C)(Cc3c[nH]c4ccccc34)NC(=O)Nc3ccc([N+](=O)[O-])cc3)CCCCC2)nc1`, the activation in assay [1] is 12.9%. Besides, the Potency result in [2] and in assay [4] was “inactive” each time.

Take `Cc1ccc(CNc2ncnc3ccc(-c4ccc(CO)o4)cc23)o1`: the activation in assay [1] was -4.46%. For the same compound, the Potency result in assay [2], in assay [11] and in assay [4] was “inactive” in each case. The Potency in assay [12] is 4000 nM (active).

As to `CCN(CC)Cc1ccc2cc(COC(=O)Nc3ccc(C(=O)NO)cc3)ccc2c1`, the Potency in [1] is 30.1 µM (active) and 27.3 µM (active); in [13] it was 662 nM (active); in [8], 662 nM (active); in assay [9] it was 372 nM (active); in assay [5], 934 nM (active); in [10], 525 nM (active). The Potency in assay [6] is 742 nM (active); in assay [7] it was 934 nM (active). Further, the Potency result in [2] and in assay [3] was “inactive” in each case.

In the case of `N#Cc1ccc(Oc2ccc3c(c2)COB3O)cc1`, in assay [1], the activation is 19.4% and -4.77%. Further, in [2], the Potency result was “inactive”. Also, the Potency in assay [3] is 2820 nM (active); in assay [6], 13200 nM (active). Moreover, in assay [13], the viability is 109%.
